# Test results as given in PubChem BioAssay.
# The source made the active and inactive calls.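 The calls were made as follows, unless noted: active = compounds whose cell count with miR-34 switched on is under 0.7 times the count with it off; inactive = the rest.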
# Experiments:
# [1] = viability loss with induced miR-34 in A549 – imaging, A549 dox-inducible miR-34, nuclei and caspase counts, primary screen (AID 1347080); settings: A549 miR-34 inducible, Hoechst nuclei count, 48 h
# [2] = MELAS cybrid and Rieske KO viability enhancers – cell-based, MELAS cybrids, Rieske KO mouse fibroblasts, CellTiter-Glo, primary screen (AID 1508586;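 active = mean z-score across replicates of 1.96 or higher in either the MELAS or the Rieske mutant cell line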;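 also: z relative to plate mean and SD of compound and empty wells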); settings: low glucose
# [3] = stronger effect = lower value, cell number ratio, induced over uninduced
# [4] = measured here: relative caspase fold change +Dox/-Dox
# [5] = measured here: total cells with miR-34 induction, stronger effect = lower value
# [6] = measured here: total cells without miR-34 induction
# [7] = MELAS cybrid survival, CellTiter-Glo 48 h, stronger effect = higher value
# [8] = Rieske KO mouse fibroblast survival, CellTiter-Glo 72 h
# Also: test concentration not given here.
SMILES,"fold change [1, 3]","fold change [1, 4]","cell count [1, 5]","cell count [1, 6]","z-score [2, 7]","z-score [2, 8]"
CCC(=O)NCCC1CCc2ccc3c(c21)CCO3 (stereo not given),0.931 (inactive),4.33,8720,9370,-0.89 (inactive),0.046
CCC(C)Nc1cc(C(=O)NC2CC3CCC(C2)N3c2ccc(C(=O)C3CC3)cn2)c(C)cc1C(N)=O (stereo not given),0.94 (inactive),0.437,2340,2490,2.2 (active),-1.06
CCc1cccc2c3c([nH]c12)[C@](CC)(CC(=O)O)OCC3,0.926 (inactive),0.786,7980,8620,-0.475 (inactive),-0.00521
CC(C)c1nc(CN(C)C(=O)NC(CCN2CCOCC2)C(=O)NC(CCC(Cc2ccccc2)NC(=O)OCc2cncs2)Cc2ccccc2)cs1 (stereo not given),0.977 (inactive),0.47,5730,5860,-0.312 (inactive),-0.261
CC(=NNC(=S)N1CCC1)c1ccccn1,0.887 (inactive),0.742,1950,2200,7.64 (active),-5.36
C[C@]12C=CC(=O)C=C1CC[C@@H]1[C@H]2C(O)C[C@@]2(C)[C@H]1CC[C@@]2(O)C(=O)CO (stereo not given in full),0.833 (inactive),1.24,4970,5970,-0.42 (inactive),-1.24
CC1COC(Nc2ccc3ncnc(Nc4ccc(OCc5nccs5)c(Cl)c4)c3c2)=N1 (stereo not given),0.841 (inactive),0.704,6940,8260,0.156 (inactive),-0.466
CC1CC(=O)NN=C1c1ccc(NN=C(C#N)C#N)cc1 (stereo not given),0.851 (inactive),1.15,8280,9730,-0.305 (inactive),-0.733
Nc1nc2c(ncn2C2OC(CO)C(O)C2O)c(=O)[nH]1 (stereo not given),0.891 (inactive),0.755,8140,9140,-0.357 (inactive),-0.0165
CC(=CC(=O)OCCCCCCCCC(=O)O)CC1OC[C@H](CC2O[C@H]2C(C)C(C)O)C(O)C1O (stereo not given in full),0.939 (inactive),0.638,8270,8800,0.679,5.51
Cc1cc2c(F)c(Oc3ncnn4cc(OCC(C)O)c(C)c34)ccc2[nH]1 (stereo not given),1.07 (inactive),0.907,4250,3990,-0.638 (inactive),0.759
CC(C)(C)c1ccc(-c2nc3ccccc3[nH]2)cc1,0.982 (inactive),0.555,8150,8300,-0.625 (inactive),-3.26
Cc1nc(N(C)C(=O)Cc2ccc(-c3ccccn3)cc2)sc1S(N)(=O)=O,0.911 (inactive),0.414,7530,8270,-0.339 (inactive),-0.561
CCNC(=O)c1[nH]nc(-c2cc(Cl)c(O)cc2O)c1-c1ccc(OC)cc1,1.1 (inactive),0.416,3020,2740,2.3 (active),-0.612
NC(=O)c1noc(C(CCCC2CCCCC2)CC(=O)NO)n1 (stereo not given),0.791 (inactive),1.15,6790,8580,-0.42 (inactive),-1.85
OCCOc1ccc(C(=C(CCCl)c2ccccc2)c2ccccc2)cc1,0.979 (inactive),0.793,9190,9380,-0.333 (inactive),-0.092
CC(C)N(CCCNC(=O)Nc1ccc(C(C)(C)C)cc1)CC1OC(n2ccc3c(N)ncnc32)C(O)C1O (stereo not given),0.885 (inactive),0.359,8440,9540,-0.287 (inactive),0.555
CC(=O)[C@H]1CC[C@H]2[C@@H]3C=CC4=CC(=O)CC[C@@]4(C)[C@H]3CC[C@]12C,0.894 (inactive),0.952,7680,8580,-0.0223 (inactive),-0.212
CN1CC(=O)N2C(c3ccc4c(c3)OCO4)c3[nH]c4ccccc4c3C[C@@H]2C1=O (stereo not given in full),0.882 (inactive),0.922,6530,7410,-0.417 (inactive),0.533
CCNc1nc(Nc2cc(F)c(C(=O)N3CCOCC3)cc2OC)ncc1C(F)(F)F,0.9 (inactive),0.418,8080,8970,-0.325 (inactive),-0.142
C=CCNC1=C2CC(C)CC(OC)C(O)C(C)C=C(C)C(OC(N)=O)C(OC)C=CC=C(C)C(=O)NC(=CC1=O)C2=O (stereo not given),1.02 (inactive),1.05,1870,1820,1.58 (inactive),-0.477
CC(C)CCNC(=O)C(CC(C)C)NC(=O)C1OC1C(=O)O (stereo not given),0.919 (inactive),0.36,8670,9430,-0.356 (inactive),0.0853
CCOC(=O)C(CCc1ccccc1)NC(C)C(=O)N1Cc2ccccc2CC1C(=O)O (stereo not given),0.963 (inactive),1.71,8090,8400,0.0216 (inactive),-0.419
COC1C[C@H]2CCC(C)[C@@](O)(O2)C(=O)C(=O)N2CCCC[C@H]2C(=O)OC(C(C)CC2CCC(OP(C)(C)=O)C(OC)C2)CC(=O)C(C)C=C(C)C(O)C(OC)C(=O)C(C)CC(C)C=CC=CC=C1C (stereo not given in full),1.07 (inactive),0.835,4570,4270,0.709 (inactive),1.92
COC1=C2CC(C)CC(OC)C(O)C(C)C=C(C)C(OC(N)=O)C(OC)C=CC=C(C)C(=O)NC(=CC1=O)C2=O (stereo not given),0.91 (inactive),1.01,3230,3550,2.85 (active),-2.42
CC1C[C@H]2[C@@H]3CCC4=CC(=O)C=C[C@]4(C)[C@]3(Cl)C(O)C[C@]2(C)[C@]1(OC(=O)c1ccco1)C(=O)CCl (stereo not given in full),0.916 (inactive),0.877,4380,4780,-0.46 (inactive),-0.518
O=C(O)CCCCC1SC[C@@H]2NC(=O)N[C@H]12 (stereo not given in full),0.883 (inactive),0.431,8160,9250,-0.0238 (inactive),-0.137
C=C1C(=O)[C@@]23C(O)[C@H]1CCC2[C@]12CO[C@]3(O)C(O)[C@@H]1C(C)(C)CCC2O (stereo not given in full),0.94 (inactive),0.647,8410,8940,-0.553 (inactive),-0.438
C[C@]12CC[C@H]3c4ccc(O)cc4CC[C@H]3[C@@H]1CCC2O (stereo not given in full),0.784 (inactive),0.957,6520,8310,-0.389 (inactive),-0.286
CCC(=O)O[C@@]1(C(=O)CCl)C(C)C[C@H]2[C@@H]3CC(F)C4=CC(=O)C=C[C@]4(C)[C@]3(F)C(O)C[C@@]21C (stereo not given in full),0.853 (inactive),0.626,4930,5780,-0.347 (inactive),-0.183
